Source: PubChem BioAssay (NCI)
The panel holds about 79,000 compounds, 15% with a hit somewhere; the sample as a whole holds those more often. Values without a mark were called inactive. Calls of active or inactive are those of the source. No stated cut-off is given here; in the data, active means growth inhibition above about 70%; inactive means the rest.

Assays:
[1] = NCI Yeast Anticancer Drug Screen. Data for the rad52 strain (AID 147);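 further: 0% = growth of vehicle-treated control cultures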; settings: S. cerevisiae rad52 mutant growth inhibition, hits give high values
Procedure, shortened: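 Measured: yeast growth inhibition. System: strain with a defined DNA damage repair alteration. Reference: vehicle-treated control cultures.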

[2] = NCI Yeast Anticancer Drug Screen. Data for the wt1 strain (AID 149);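 further: 0% = growth of vehicle-treated wt1 cultures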; settings: S. cerevisiae wt1 strain (SPY 50644) growth inhibition, hits give high values
Procedure, shortened: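 Vehicle-normalised growth inhibition; strain wt1; compound exposure.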

[3] = NCI Yeast Anticancer Drug Screen. Data for the rad50EPP+ strain (AID 151);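 further: 0% = growth of vehicle-treated control cultures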; settings: S. cerevisiae rad50 mutant strain, hits give high values
Procedure, shortened: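 One strain with a rad50 alteration (rad50EPP+) was compound-treated, its growth then compared to that of vehicle controls.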

[4] = NCI Yeast Anticancer Drug Screen. Data for the mgt1 strain (AID 153); settings: S. cerevisiae mgt1 mutant growth inhibition, hits give high values
Procedure, shortened: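 After exposure of the mgt1 yeast mutant to compound, growth was measured and reported as inhibition compared with vehicle controls.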

[5] = NCI Yeast Anticancer Drug Screen. Data for the rad50 strain (AID 155);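 further: 0% = growth of vehicle-only cultures of the same strain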; settings: S. cerevisiae rad50 strain growth inhibition, hits give high values
Procedure, shortened: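 A DNA repair-deficient yeast mutant serves as the test organism; compound-induced growth inhibition is calculated against vehicle-treated cells.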

[6] = NCI Yeast Anticancer Drug Screen. Data for the mec2-1 strain (AID 157); settings: S. cerevisiae mec2-1 strain, hits give high values
Procedure, shortened: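 Test agents were screened against the mec2-1 yeast strain, with defined DNA repair or cell cycle alteration. Growth was scored as inhibition against vehicle-only controls.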

[7] = NCI Yeast Anticancer Drug Screen. Data for the rad14 strain (AID 159);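 further: 0% = growth of vehicle-treated control cultures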; settings: S. cerevisiae rad14 strain growth inhibition, hits give high values
Procedure, shortened: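 Vehicle-treated cultures served as the baseline for growth inhibition of a DNA repair-mutant yeast strain exposed to each compound.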

[8] = NCI Yeast Anticancer Drug Screen. Data for the sgs1 mgt1 strain (AID 161);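 further: 0% = growth of cultures given vehicle only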; settings: S. cerevisiae sgs1 mgt1 strain, hits give high values
Procedure, shortened: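 Test agents were incubated with a DNA-repair-mutant yeast strain. Growth was then read and compared against vehicle-treated controls.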

[9] = NCI Yeast Anticancer Drug Screen. Data for the CLN2oe strain (AID 163);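 further: 0% = growth of vehicle-only control cultures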; settings: S. cerevisiae CLN2oe strain, hits give high values
Procedure, shortened: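 Here, growth inhibition in a cell-cycle-altered yeast strain after compound exposure was quantified against vehicle control growth.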

[10] = NCI Yeast Anticancer Drug Screen. Data for the cln2 rad14 strain (AID 165);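 further: 0% = growth equal to vehicle treated cultures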; settings: S. cerevisiae cln2 rad14 strain, hits give high values
Procedure, shortened: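 Growth of compound-exposed yeast (cln2 rad14 genotype) measured and expressed as inhibition relative to vehicle.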

[11] = NCI Yeast Anticancer Drug Screen. Data for the bub3 strain (AID 167); settings: S. cerevisiae bub3 mutant strain, hits give high values
Procedure, shortened: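 Inhibition values come from growth of compound-treated mutant yeast normalised to vehicle-treated controls.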

[12] = NCI Yeast Anticancer Drug Screen. Data for the wt2 strain (AID 169);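 further: 0% = growth of vehicle-treated yeast cultures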; settings: S. cerevisiae wt2 strain growth inhibition, hits give high values
Procedure, shortened: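 Genetically defined yeast strains from a DNA-repair/cell-cycle panel were used. Compound-exposed yeast growth was measured, and the inhibition was calculated relative to vehicle treatment.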

[13] = NCI Yeast Anticancer Drug Screen. Data for the mlh1 strain (AID 171);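 further: 0% = growth of vehicle-treated control cultures of the same strain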; settings: S. cerevisiae mlh1 strain growth inhibition, hits give high values
Procedure, shortened: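 Here the genetically defined yeast mutant is grown with each compound, and the extent to which its growth falls below that of vehicle-exposed cells is reported.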

[14] = NCI Yeast Anticancer Drug Screen. Data for the sgs1 strain (AID 173);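 further: 0% = growth of vehicle-only control cultures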; settings: S. cerevisiae sgs1 mutant, hits give high values
Procedure, shortened: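 Relative growth inhibition, referenced to vehicle, was determined in a yeast strain with a defined alteration affecting DNA damage repair or cell cycle control after compound exposure.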

[15] = NCI Yeast Anticancer Drug Screen. Data for the mlh1 rad18 strain (AID 175); settings: S. cerevisiae mlh1 rad18 strain growth inhibition, hits give high values
Procedure, shortened: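 In this whole-cell yeast screen, a strain with altered DNA damage repair is challenged with compound, and its growth is measured against matched vehicle-treated controls.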

[16] = NCI Yeast Anticancer Drug Screen. Data for the rad18 strain (AID 177); settings: S. cerevisiae rad18 mutant growth inhibition, hits give high values
Procedure, shortened: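 Screen uses a yeast strain with a defined lesion in DNA damage repair; compound effect is read as loss of growth compared to untreated vehicle cultures.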

[17] = at 5.0 µM (retest, dose inferred, filed as 0.5)
[18] = at 50.0 µM (retest, dose inferred, filed as 5.0)

## NC(CCCCCCCCCCCCC(N)C(=O)c1ccccc1)C(=O)c1ccccc1 (stereo unspecified)
[1]; at 1.2 µM
  growth inhibition: -3%
[1]; at 3.7 µM
  growth inhibition: -4%
[1]; at 11.0 µM
  growth inhibition: 88% (active)
[1]; at 33.0 µM
  growth inhibition: 92% (active)
[1]; at 100.0 µM
  growth inhibition: 96% (active)
[2]; at 1.2 µM
  growth inhibition: -4%
[2]; at 3.7 µM
  growth inhibition: -12%
[2]; at 11.0 µM
  growth inhibition: 75% (active)
[2]; at 33.0 µM
  growth inhibition: 95% (active)
[2]; at 100.0 µM
  growth inhibition: 95% (active)
[3]; at 1.2 µM
  growth inhibition: -2%
[3]; at 3.7 µM
  growth inhibition: -1%
[3]; at 11.0 µM
  growth inhibition: -2%
[3]; at 33.0 µM
  growth inhibition: -1%
[3]; at 100.0 µM
  growth inhibition: -3%
[4]; at 1.2 µM
  growth inhibition: -5%
[4]; at 3.7 µM
  growth inhibition: -9%
[4]; at 11.0 µM
  growth inhibition: 17%
[4]; at 33.0 µM
  growth inhibition: 39%
[4]; at 100.0 µM
  growth inhibition: 94% (active)
[5]; at 1.2 µM
  growth inhibition: -3%
[5]; at 3.7 µM
  growth inhibition: -6%
[5]; [17]
  growth inhibition: -9%
[5]; at 11.0 µM
  growth inhibition: 81% (active)
[5]; at 33.0 µM
  growth inhibition: 85% (active)
[5]; [18]
  growth inhibition: 88% (active)
[5]; at 50.0 µM
  growth inhibition: -5.55%
[5]; at 100.0 µM
  growth inhibition: 93% (active)
[6]; at 1.2 µM
  growth inhibition: -6%
[6]; at 3.7 µM
  growth inhibition: -15%
[6]; [17]
  growth inhibition: -15%
[6]; at 11.0 µM
  growth inhibition: 43%
[6]; at 33.0 µM
  growth inhibition: 61%
[6]; [18]
  growth inhibition: 92% (active)
[6]; at 50.0 µM
  growth inhibition: -9.95%
[6]; at 100.0 µM
  growth inhibition: 91% (active)
[7]; at 1.2 µM
  growth inhibition: -6%
[7]; at 3.7 µM
  growth inhibition: -12%
[7]; at 11.0 µM
  growth inhibition: 38%
[7]; at 33.0 µM
  growth inhibition: 62%
[7]; at 100.0 µM
  growth inhibition: 96% (active)
[8]; [17]
  growth inhibition: -10%
[8]; [18]
  growth inhibition: 94% (active)
[8]; at 50.0 µM
  growth inhibition: -12.2%
[9]; at 1.2 µM
  growth inhibition: -9%
[9]; at 3.7 µM
  growth inhibition: -20%
[9]; at 11.0 µM
  growth inhibition: 52%
[9]; at 33.0 µM
  growth inhibition: 91% (active)
[9]; at 100.0 µM
  growth inhibition: 95% (active)
[10]; [17]
  growth inhibition: -26%
[10]; [18]
  growth inhibition: 92% (active)
[10]; at 50.0 µM
  growth inhibition: -32.3%
[11]; at 1.2 µM
  growth inhibition: -3%
[11]; at 3.7 µM
  growth inhibition: 0%
[11]; [17]
  growth inhibition: 4%
[11]; at 11.0 µM
  growth inhibition: 74% (active)
[11]; at 33.0 µM
  growth inhibition: 95% (active)
[11]; [18]
  growth inhibition: 94% (active)
[11]; at 50.0 µM
  growth inhibition: -2.55%
[11]; at 100.0 µM
  growth inhibition: 91% (active)
[12]; at 1.2 µM
  growth inhibition: -4%
[12]; at 3.7 µM
  growth inhibition: -8%
[12]; at 11.0 µM
  growth inhibition: 83% (active)
[12]; at 33.0 µM
  growth inhibition: 96% (active)
[12]; at 100.0 µM
  growth inhibition: 96% (active)
[13]; at 1.2 µM
  growth inhibition: -4%
[13]; at 3.7 µM
  growth inhibition: -10%
[13]; at 11.0 µM
  growth inhibition: 59%
[13]; at 33.0 µM
  growth inhibition: 94% (active)
[13]; at 100.0 µM
  growth inhibition: 93% (active)
[14]; at 1.2 µM
  growth inhibition: -5%
[14]; at 3.7 µM
  growth inhibition: -7%
[14]; at 11.0 µM
  growth inhibition: 82% (active)
[14]; at 33.0 µM
  growth inhibition: 96% (active)
[14]; at 100.0 µM
  growth inhibition: 95% (active)
[15]; [17]
  growth inhibition: -8%
[15]; [18]
  growth inhibition: -13%
[15]; at 50.0 µM
  growth inhibition: -10.4%

## C/C1=C/C2OC(=O)C3(C)C2C(CC2(C)OC1=CC2=O)OC3(O)C(C)C (stereo unspecified)
[1]; at 1.2 µM
  growth inhibition: -27%
[1]; at 3.7 µM
  growth inhibition: -33%
[1]; at 11.0 µM
  growth inhibition: -32%
[1]; at 33.0 µM
  growth inhibition: -60%
[1]; at 100.0 µM
  growth inhibition: -39%
[2]; at 1.2 µM
  growth inhibition: -23%
[2]; at 3.7 µM
  growth inhibition: -29%
[2]; at 11.0 µM
  growth inhibition: -42%
[2]; at 33.0 µM
  growth inhibition: -16%
[2]; at 100.0 µM
  growth inhibition: -33%
[3]; at 1.2 µM
  growth inhibition: -9%
[3]; at 3.7 µM
  growth inhibition: -1%
[3]; at 11.0 µM
  growth inhibition: 32%
[3]; at 33.0 µM
  growth inhibition: 72% (active)
[3]; at 100.0 µM
  growth inhibition: 91% (active)
[4]; at 1.2 µM
  growth inhibition: -21%
[4]; at 3.7 µM
  growth inhibition: -18%
[4]; at 11.0 µM
  growth inhibition: 8%
[4]; at 33.0 µM
  growth inhibition: 68%
[4]; at 100.0 µM
  growth inhibition: 93% (active)
[5]; at 1.2 µM
  growth inhibition: -25%
[5]; at 3.7 µM
  growth inhibition: -29%
[5]; [17]
  growth inhibition: 16%
[5]; at 11.0 µM
  growth inhibition: -38%
[5]; at 33.0 µM
  growth inhibition: -57%
[5]; [18]
  growth inhibition: 21%
[5]; at 50.0 µM
  growth inhibition: 6.75%
[5]; at 100.0 µM
  growth inhibition: -47%
[6]; at 1.2 µM
  growth inhibition: -16%
[6]; at 3.7 µM
  growth inhibition: -27%
[6]; [17]
  growth inhibition: 18%
[6]; at 11.0 µM
  growth inhibition: -27%
[6]; at 33.0 µM
  growth inhibition: -18%
[6]; [18]
  growth inhibition: 24%
[6]; at 50.0 µM
  growth inhibition: -27.4%
[6]; at 100.0 µM
  growth inhibition: -24%
[7]; at 1.2 µM
  growth inhibition: -27%
[7]; at 3.7 µM
  growth inhibition: -20%
[7]; at 11.0 µM
  growth inhibition: -34%
[7]; at 33.0 µM
  growth inhibition: -39%
[7]; at 100.0 µM
  growth inhibition: -16%
[8]; [17]
  growth inhibition: 21%
[8]; [18]
  growth inhibition: 87% (active)
[8]; at 50.0 µM
  growth inhibition: 82.4% (active)
[9]; at 1.2 µM
  growth inhibition: 4%
[9]; at 3.7 µM
  growth inhibition: 22%
[9]; at 11.0 µM
  growth inhibition: 13%
[9]; at 33.0 µM
  growth inhibition: 0%
[9]; at 100.0 µM
  growth inhibition: 10%
[10]; [17]
  growth inhibition: 27%
[10]; [18]
  growth inhibition: 29%
[10]; at 50.0 µM
  growth inhibition: 7.4%
[11]; at 1.2 µM
  growth inhibition: -8%
[11]; at 3.7 µM
  growth inhibition: -19%
[11]; [17]
  growth inhibition: 22%
[11]; at 11.0 µM
  growth inhibition: -20%
[11]; at 33.0 µM
  growth inhibition: -35%
[11]; [18]
  growth inhibition: 16%
[11]; at 50.0 µM
  growth inhibition: -16.7%
[11]; at 100.0 µM
  growth inhibition: -28%
[12]; at 1.2 µM
  growth inhibition: 8%
[12]; at 3.7 µM
  growth inhibition: 21%
[12]; at 11.0 µM
  growth inhibition: 27%
[12]; at 33.0 µM
  growth inhibition: 79% (active)
[12]; at 100.0 µM
  growth inhibition: 91% (active)
[13]; at 1.2 µM
  growth inhibition: 21%
[13]; at 3.7 µM
  growth inhibition: 5%
[13]; at 11.0 µM
  growth inhibition: 31%
[13]; at 33.0 µM
  growth inhibition: 60%
[13]; at 100.0 µM
  growth inhibition: 90% (active)
[14]; at 1.2 µM
  growth inhibition: 5%
[14]; at 3.7 µM
  growth inhibition: -1%
[14]; at 11.0 µM
  growth inhibition: 26%
[14]; at 33.0 µM
  growth inhibition: 72% (active)
[14]; at 100.0 µM
  growth inhibition: 92% (active)
[15]; [17]
  growth inhibition: 24%
[15]; [18]
  growth inhibition: 32%
[15]; at 50.0 µM
  growth inhibition: -6.1%
[16]; at 1.2 µM
  growth inhibition: -6%
[16]; at 3.7 µM
  growth inhibition: -33%
[16]; at 11.0 µM
  growth inhibition: -38%
[16]; at 33.0 µM
  growth inhibition: -44%
[16]; at 100.0 µM
  growth inhibition: -37%
